This is a sample that favours compounds with a hit; in the whole collection about 7.4% have one here.
Hedgehog inh = blocks Sonic Hedgehog signaling; Shh-LIGHT2 Gli-luciferase reporter, 30 h; inhibition, % (concentration not given with the values); actives 2.1% (n = 22,000); AID 2313;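 active = mean inhibition across valid replicates above about 65%, limit read from the data; inconclusive = mean under the limit, yet half or more replicates past it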;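 note: pathway switched on by Shh-conditioned medium diluted 1 in 25 in low serum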
PD-1 reverse act = activators reversing PD-1 mediated T-cell inhibition; primary human CD4 T cells, PD-L1 beads, CellTiter-Glo 96 h; activation, % (test concentration not listed); AID 2316; 29,000 tested, under 10 active; call rule not given here;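 note: 0% = median vehicle wells and 100% = positive control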
NOMO-1 viab = STK33 inhibitor candidate reducing NOMO-1 cell viability. inhibition, % (concentration not given with the values). NOMO-1 AML viability, CellTiter-Glo luminescence, 72 h. actives 7.5% (n = 37,000); in the data active = inhibition above about 80%; inconclusive = no clear call, values can overlap the other calls
YB-1 expression = YB-1 expression inhibition | AID 434959 | actives 0.37% (n = 30,000) | U2OS, qRT-PCR YB-1 vs CDIP delta delta Cp, 16 h; active compounds read high; zero = DMSO, each unit about twofold | delta delta Cp (YB-1 minus CDIP) (test concentration not listed);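 active = delta delta Cp rounded down to an integer at or above 3, about 3 SD of DMSO wells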;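 note: higher means less YB-1 transcript or more CDIP transcript relative to DMSO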
MITF inhib = MITF inhibition; inhibition, % (no concentration beside the values); AID 2240; actives 0.28% (n = 37,000); TRPM1 promoter luciferase, luminescence, 24 h; in the data active = inhibition above about 85%; inconclusive = no clear call, values can overlap the other calls; inactive = below about 68%;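 note: human melanocyte line stably carrying TRPM1 promoter luciferase reporter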
* = called active by the depositor; ? = inconclusive; . = no result shown; ! = not confirmed by another sample.

SMILES | Hedgehog inh | PD-1 reverse act | NOMO-1 viab | YB-1 expression | MITF inhib
COc1cccc(C(=O)/C=c2\[nH]c(=O)/c(=C\c3cccs3)s2)c1 | -1.5 | -4.9 | 104.3* | -0.519 | -26.6
C[C@H](CO)N1C[C@H](C)[C@H](CN(C)Cc2ccc(-c3ccccc3)cc2)Oc2c(NC(=O)C3CC3)cccc2C1=O | 16.0 | -5.9 | 50.0 | 0.0338 | -5.4
COc1ccc(CN(C)C[C@H]2OCCCC[C@@H](C)Oc3ccc(NC(=O)Nc4ccc(OC)cc4)cc3C(=O)N([C@H](C)CO)C[C@@H]2C)cc1 | 45.9 | -0.9 | 8.3 | 0.529 | -12.9
COc1ccc(CN(C)C[C@@H]2Oc3c(NC(=O)C4CCCCC4)cccc3C(=O)N([C@@H](C)CO)C[C@H]2C)cc1 | 11.9 | -6.6 | 98.0* | -0.288 | 18.8
C[C@@H]1C[C@H]2OCC3=CCC[C@H]([C@]1(CC(O)c1ccoc1)C(=O)O)[C@]32CO (some centres undefined) | -22.4 | -4.6 | 120.1* | 0.473 | 19.2
COc1ccc(NC(=O)Nc2cccc3c2O[C@@H](CN(C)C)[C@H](C)CN([C@@H](C)CO)C3=O)cc1 | -28.1 | . | 6.2 | -0.409 | -11.9
C[C@@H]1CN([C@@H](C)CO)C(=O)c2cccc(NC(=O)Nc3ccc(F)cc3)c2O[C@H]1CN(C)S(=O)(=O)c1ccc(F)cc1 | -52.0 | 0.0 | 3.9 | 0.0812 | -5.6
C[C@H](CO)N1C[C@H](C)[C@H](CN(C)C(=O)Nc2ccc3c(c2)OCO3)Oc2c(NC(=O)Nc3ccccc3)cccc2C1=O | -71.7 | -1.6 | 38.7 | -0.241 | -5.8
C[C@@H]1CN([C@H](C)CO)C(=O)c2cccc(NC(=O)c3cnccn3)c2O[C@H]1CN(C)Cc1ccc(Cl)c(Cl)c1 | -7.7 | -5.7 | 95.8* | 0.0819 | 24.4
CC1(C)O[C@@H]2[C@H](O1)[C@@H](CO)O[C@H]2n1cnc2c(N)ncnc21 | . | -0.3 | -10.8 | -0.361 | -3.8
C[C@@H]1CN([C@H](C)CO)C(=O)c2cc(NC(=O)c3ccncc3)ccc2O[C@H]1CN(C)Cc1ccc(C(F)(F)F)cc1 | -10.6 | 0.1 | 19.9 | 0.162 | -0.1
COc1ccc(NC(=O)Nc2ccc3c(c2)C(=O)N([C@@H](C)CO)C[C@H](C)[C@@H](CN(C)Cc2ccc(-c4ccccc4)cc2)O3)cc1 | . | -5.1 | 81.9* | -0.248 | 8.1
Cc1ccc(C(=O)CSc2nnc(-c3ccco3)o2)o1 | . | -0.1 | 21.7 | . | -53.4
C[C@H](CO)N1C[C@H](C)[C@H](CN(C)CC2CC2)Oc2ccc(NC(=O)CCCCCC(=O)Nc3ccccc3N)cc2CC1=O | . | -0.8 | 140.4* | -0.964 | -6.9
C[C@H]1CN([C@@H](C)CO)C(=O)c2cccc(NC(=O)C3CCCCC3)c2O[C@@H]1CN(C)CC1CCCCC1 | 10.2 | . | ? | 0.46 | -2.6
C[C@@H]1CN([C@H](C)CO)C(=O)c2cccc(N(C)C)c2O[C@H]1CN(C)Cc1ccc(Cl)c(Cl)c1 | -51.8 | . | 88.0* | 0.0632 | 4.8
C=C1[C@H](OC(=O)C(C)CC)[C@@H](OC(=O)C(C)C)[C@@H](O)C(C)(C)/C=C\[C@H](C)C(=O)[C@@]2(O)C[C@H](C)[C@H](O)[C@@H]2[C@H]1OC(=O)C(C)CC (some centres undefined) | 28.0 | 55.9* | 60.4 | 0.585 | -43.6
COc1ccc(OCC(=O)Nc2cc(-c3nnc(OC)c4ccccc34)ccc2N2CCCCC2)cc1 | . | 2.4 | 89.1* | . | 72.7
Clc1cccc(Cl)c1Cn1cnc2c(Oc3cccnc3)ncnc21 | . | 0.1 | 9.4 | . | -5.7
C[C@@H]1CN([C@H](C)CO)C(=O)Cc2cc(NC(=O)Cc3ccccc3)ccc2O[C@H]1CN(C)Cc1ccc(-c2ccccc2)cc1 | -33.0 | 1.5 | -2.2 | -1.33 | 1.3
COc1cc2c(cc1NC(=O)CSc1nnc(N)s1)oc1ccccc12 | . | -2.2 | 19.7 | . | -146.8
C[C@@H]1CN([C@@H](C)CO)C(=O)c2cccc(N(C)C)c2O[C@H]1CN(C)Cc1ccc(C(=O)Nc2ccccc2N)cc1 | . | -1.6 | 90.3* | -0.486 | -5.0
COc1ccc2nc(Nc3nc(CSc4ccc(Cl)cc4)cc(=O)[nH]3)nc(C)c2c1 | . | . | 83.7* | . | -2.7
C[C@@H]1CN([C@@H](C)CO)C(=O)c2cc(NC(=O)Nc3ccc(F)cc3)ccc2O[C@@H]1CN(C)C(=O)Nc1ccc(F)cc1 | -21.5 | -1.4 | 27.7 | 0.194 | -0.2
C[C@@H]1CN([C@H](C)CO)C(=O)c2cccc(NC(=O)C3CC3)c2O[C@@H]1CN(C)Cc1ccc(-c2ccccc2)cc1 | 23.1 | 1.5 | 16.9 | -0.483 | -5.7
SMILES | Hedgehog inh | PD-1 reverse act | NOMO-1 viab | YB-1 expression | MITF inhib
COc1ccc(NC(=O)Nc2ccc3c(c2)C(=O)N([C@@H](C)CO)C[C@@H](C)[C@H](CN(C)Cc2ccc(-c4ccccc4)cc2)O3)cc1 | 35.1 | -1.9 | 97.1* | 0.731 | -10.2
CC1CC(=O)c2c(ccc3c2C(=O)c2cccc(O)c2C3O)C1 (centres undefined) | -10.3 | -7.1 | 117.5* | 0.0553 | 4.5
CC12CC3(C)CC(C)(C1)CC(CN=Cc1ccc(O)cc1)(C2)C3 | 24.1 | -2.4 | 111.7* | -0.159 | -2.9
C[C@H](CO)N1C[C@H](C)[C@@H](CN(C)C(=O)Nc2ccccc2)Oc2ccc(NS(=O)(=O)c3ccc(F)cc3)cc2C1=O | -24.2 | -0.3 | 11.7 | -0.707 | -1.3
CSc1ccc(/C=N/n2nnnc2Nc2ccccc2)cc1 | 43.5 | -2.4 | 94.9* | -0.258 | 4.4
C[C@H](CO)N1C[C@H](C)[C@@H](CN(C)CC2CCCCC2)Oc2c(NC(=O)Nc3ccccc3)cccc2C1=O | -9.7 | -3.2 | ? | 0.0574 | 22.0
Cc1noc(C)c1S(=O)(=O)Nc1cccc2c1O[C@@H](CN(C)Cc1ccc(C(=O)Nc3ccccc3N)cc1)[C@@H](C)CN([C@H](C)CO)C2=O | . | 0.5 | 82.5* | -0.37 | 11.3
C[C@H](CO)N1C[C@H](C)[C@@H](CN(C)Cc2ccc(C(F)(F)F)cc2)Oc2c(NC(=O)c3nc4ccccc4s3)cccc2C1=O | 13.7 | -3.4 | 106.1* | -0.119 | 12.3
O=C1/C(=C\c2c[nH]c3ccccc23)C(c2ccccc2)Oc2ccccc21 (centres undefined) | . | 1.0 | 120.8* | -0.102 | 50.8
C[C@H](CO)N1C[C@H](C)[C@@H](CN(C)S(=O)(=O)c2ccc(F)cc2)Oc2c(NC(=O)Nc3ccc(F)cc3)cccc2C1=O | 29.2 | 0.2 | 28.8 | 0.581 | 1.0
COc1c(O[C@@H]2O[C@H](CO)[C@@H](O)[C@H](O)[C@H]2O)cc2oc(-c3ccc(O)cc3)cc(=O)c2c1O | -6.6 | 0.3 | 83.9* | -0.166 | -71.3
O=C1c2c(O)cc(O)cc2OC(c2ccc(O)cc2)C1C1C(=O)c2c(O)cc(O)cc2OC1c1ccc(O)cc1 (centres undefined) | -41.6 | . | . | 0.582 | .
COc1ccc(/C=N/NC(=O)CCCCCCC(=O)Nc2ccccc2O)cc1Br | . | . | . | 0.0101 | .
C[C@H](CO)N1C[C@H](C)[C@@H](CN(C)Cc2ccc(C(=O)Nc3ccccc3N)cc2)Oc2ccc(NS(=O)(=O)c3ccc(Cl)cc3)cc2C1=O | . | 2.4 | 39.4 | 0.481 | 4.6
Cc1ccc(S(=O)(=O)N(C)C[C@@H]2Oc3c(NC(=O)C4CC4)cccc3C(=O)N([C@@H](C)CO)C[C@H]2C)cc1 | 17.3 | 1.4 | 18.0 | 0.0757 | 3.1
COC(=O)C[C@H]1C(C)(C)[C@H](OC(C)=O)[C@]2(O)CC3=C4CC(=O)O[C@@H](c5ccoc5)[C@]4(C)CCC3[C@@]1(C)C2=O (some centres undefined) | 14.0 | -1.0 | 19.9 | 7.97* | -8.9
CC(C)NC(=O)Nc1ccc2c(c1)CC(=O)N([C@@H](C)CO)C[C@H](C)[C@H](CN(C)S(=O)(=O)c1cn(C)cn1)O2 | . | 0.6 | 17.3 | 0.0596 | 1.4
C[C@@H]1CN([C@@H](C)CO)C(=O)c2cccc(NC(=O)C3CCCCC3)c2O[C@H]1CN(C)Cc1ccccc1 | -5.7 | -3.6 | 95.9* | -0.326 | 29.3
C[C@H]1CN([C@@H](C)CO)C(=O)c2cc(NC(=O)Cn3cnnn3)ccc2O[C@H]1CN(C)Cc1ccc2c(c1)OCO2 | -44.6 | -0.3 | -2.4 | 0.232 | -5.2

Screening data from PubChem BioAssay.
